In PubChem BioAssay (NCATS):
Records with an inconclusive call do not appear. Entries that show only a call come without a potency. Active and inactive are the calls of the source. Calls come from the whole dose curve; as a rule, active = well fitted curve in the direction sought with a large enough effect; inconclusive = small, poorly fitted or top-dose-only effect, or another doubt; inactive = no such curve, though single readings can be large; an effect the other way counts as inactive or inconclusive.

Key:
[1] = target: Glutathione peroxidase 1 (Homo sapiens) (UniProt P07203); assay: Primary qHTS Assay for Inhibitors of Recombinant Selenoprotein Glutathione Peroxidase 1 (GPX1) (AID 1845191); note: nearly all actives have a fitted effect of over 65% in size
Chain of Glutathione peroxidase 1 (Homo sapiens) (P07203 whole entry, looked up): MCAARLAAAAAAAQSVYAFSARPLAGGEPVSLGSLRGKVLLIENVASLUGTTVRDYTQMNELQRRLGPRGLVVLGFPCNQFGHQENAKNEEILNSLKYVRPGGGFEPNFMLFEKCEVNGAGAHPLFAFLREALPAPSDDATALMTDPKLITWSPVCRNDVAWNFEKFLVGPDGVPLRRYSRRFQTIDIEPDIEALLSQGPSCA
How it was run: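 GR-coupled readout: NADPH consumption tracked by fluorescence, ex 340/em 450 nm, at t=0 and after 15 min at RT. Final mix 10 nM GPX1, 1 mM GSH, 0.5 mM CHP, 0.5 mM NADPH, 100 nM GR, 0.01% BSA, following 30 min enzyme–compound preincubation.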

[2] = target: Phospholipid hydroperoxide glutathione peroxidase GPX4 (Homo sapiens) (UniProt P36969); assay: Primary qHTS Assay for Inhibitors of Recombinant Selenoprotein Glutathione Peroxidase 4 (GPX4) (AID 1845192); note: nearly all actives have a fitted effect of over 65% in size
Chain of Phospholipid hydroperoxide glutathione peroxidase GPX4 (Homo sapiens) (P36969 whole entry, looked up): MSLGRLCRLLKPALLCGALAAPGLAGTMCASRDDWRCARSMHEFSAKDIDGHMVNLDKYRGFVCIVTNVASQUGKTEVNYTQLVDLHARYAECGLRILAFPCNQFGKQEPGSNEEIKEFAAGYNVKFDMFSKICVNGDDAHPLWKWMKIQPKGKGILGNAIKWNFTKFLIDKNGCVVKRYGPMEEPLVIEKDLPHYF
How it was run: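 Steps: GPX4 plus compound, 30 min RT; add GR/GSH/NADPH master mix; start with cumene hydroperoxide; read 340/450 nm fluorescence at 0 and 15 min. Finals were 200 nM GPX4, 1 mM GSH, 0.5 mM CHP, 0.5 mM NADPH, 100 nM GR.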

[3] = target: Luciferin 4-monooxygenase (Photinus pyralis) (UniProt P08659); assay: Primary firefly luciferase (FLuc) qHTS assay for identification of artifact compounds. (AID 1845220); note: nearly all actives have a fitted effect of over 60% in size; note: potency is the fitted concentration of half-maximal effect
How it was run: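 D-luciferin and ATP (10 uM each, final) in Tris acetate buffer pH 7.6 were incubated with compounds for 15 min at room temperature. The reaction was started with 10 nM Photinus pyralis luciferase and luminescence read after 5 min. Percent inhibition was fitted to a 4-parameter Hill equation.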

[4] = system: Nanoluciferase (engineered Oplophorus gracilirostris luciferase); assay: Primary Nanoluciferase (NLuc) qHTS assay for identification of artifact compounds. (AID 1845222); note: series mostly up to about 54 µM
How it was run: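 Diluted conditioned medium from NLuc-expressing S16 cells treated with compounds for 15 min at room temperature, then Nano-Glo substrate added; luminescence read after 5 min. Percent inhibition versus no-enzyme and DMSO controls fitted to 4-parameter Hill equation.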

[5] = Primary redox qHTS assay for identification of artifact compounds. (AID 1845223)
How it was run: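 Redox-cycling detection via DTT (250 uM final) oxidation coupled to Amplex Red (25 uM)/HRP (250 mU/mL) in HBSS. 15 min preincubation plus 30 min after DTT, room temperature. Ex/Em 525/598 nm; 4-parameter Hill fit against DMSO and 10 uM DA3003.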

[6] = Quantitative High-Throughput drug screen in 47 multiple myeloma cell lines against the NCATS MIPE library collection: FR4_PLB cell viability assay (AID 1918924; note: nearly all actives have a fitted effect of over 35% in size; note: potency is the fitted concentration of half-maximal effect)
How it was run: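 Steps: seed 500 cells per well; pin-transfer MIPE 4.0 library; incubate 48 h at 37C, 5% CO2, humidified; add CellTiter-Glo, 5 min room temperature; read luminescence.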

[7] = Quantitative High-Throughput drug screen in 47 multiple myeloma cell lines against the NCATS MIPE library collection: Delta47_JCRB cell viability assay (AID 1918925; note: nearly all actives have a fitted effect of over 45% in size; note: potency is the fitted concentration of half-maximal effect)
How it was run: (§1)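 Inhibition of cell viability is measured here. Each line was plated at 500 cells per well, treated with MIPE 4.0 drugs, kept 48 hours at 37C, then assayed for ATP content by CellTiter-Glo luminescence.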

[8] = Primary fluorescence-based thiol-reactive (MSTI) qHTS assay for identification of artifact compounds. (AID 1845221);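 note: series mostly up to about 54 µM; thiol-reactive compounds lower the probe fluorescence signal; nearly all actives have a fitted effect of over 65% in size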
How it was run: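 Thiol-reactive compounds detected by quenching of 4 uM MSTI fluorescence (525/598 nm) after 1 h room-temperature dark incubation in PBS pH 7.4, 2% DMSO. qHTS titration; percent inhibition Hill-fitted against Acetyl-MSTI/MSTI controls.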

[9] = Quantitative High-Throughput drug screen in 47 multiple myeloma cell lines against the NCATS MIPE library collection: EJM_DSMZ cell viability assay (AID 1918926; note: nearly all actives have a fitted effect of over 30% in size; note: potency is the fitted concentration of half-maximal effect)
How it was run: as §1

SMILES | Potency [1] | Potency [2] | Potency [3] | Potency [4] | outcome [5] | Potency [6] | Potency [7] | Potency [8] | Potency [9]
COc1cc(Nc2ncc(F)c(Nc3ccc4c(n3)NC(=O)C(C)(C)O4)n2)cc(OC)c1OC | inactive | inactive | inactive | inactive | inactive | 20.9 µM (active) | 1.18 µM (active) |  | 
CN[C@@H](C)C(=O)N[C@H]1CN(C(=O)CC(C)C)CC[C@H]2CC[C@@H](C(=O)NC(c3ccccc3)c3ccccc3)N2C1=O | inactive | inactive | inactive | inactive | inactive |  |  | inactive | 16.6 µM (active)
CN(C[C@@H]1COCCO1)S(=O)(=O)Nc1ccc2ccc3ncc(-c4cnn(C)c4)cc3c(=O)c2c1 | inactive | inactive | inactive | inactive | inactive | 13.2 µM (active) |  | inactive | 2.96 µM (active)
CNC1CCC(N(Cc2cccc(-c3ccncc3)c2)C(=O)c2sc3c(F)ccc(F)c3c2Cl)CC1 (stereo not drawn) | inactive | inactive | inactive | inactive | inactive | 14.8 µM (active) | 16.6 µM (active) | inactive | 
CNC(=O)c1ccc2cc(C3(O)CCn4cncc43)ccc2c1 (stereo not drawn) | inactive | inactive | inactive | inactive | inactive | inactive | inactive | inactive | inactive
O=C(CCN1CCN(C(=O)OCc2cc(Cl)cc(Cl)c2)CC1)c1ccc2[nH]c(=O)oc2c1 | inactive | inactive | inactive | inactive | inactive | inactive |  | inactive | inactive
CC(C)(C)NC(=O)Nc1cccc(Nc2ncc(F)c(NC(C)(C)CO)n2)c1 | inactive | inactive | inactive | inactive | inactive | inactive |  | inactive | inactive
Cc1ccccc1C(C(=O)NC1CCCCC1)N(C(=O)Cn1ccnc1C)c1cccc(F)c1 (stereo not drawn) | inactive | inactive | inactive | inactive | inactive |  | 11.8 µM (active) | inactive | 
Cc1c(NC(=O)c2ccc(C(C)(C)C)cc2)cccc1-c1cn(C)c(=O)c(Nc2ccc(C(=O)N3CCOCC3)cc2)n1 | inactive | inactive | 5.88 µM (active) | inactive | inactive | 23.5 µM (active) | 23.5 µM (active) |  | 18.7 µM (active)
CC(C)n1nc(-c2ccc3oc(N)nc3c2)c2c(N)ncnc21 | inactive | inactive | inactive | inactive | inactive |  | 0.0059 µM (active) | inactive | 
COCCOc1nc(-c2ccc(Cl)c(Cl)c2)n(-c2ccc(NC(=O)CCl)cc2)n1 | inactive | inactive | inactive | inactive | inactive |  | 9.35 µM (active) | inactive | 
C=C1C(=O)[C@@]23C(CC[C@@H]1[C@H]2O)[C@@]12CO[C@]3(O)[C@@H](O)[C@@H]1C(C)(C)CC[C@@H]2O (stereo partly drawn) | inactive | inactive | inactive | inactive | inactive | 6.62 µM (active) | 3.72 µM (active) | inactive | 2.96 µM (active)
O=C(CCCCCCC(=O)Nc1ccccc1)NO | inactive | inactive | inactive | inactive | inactive | 2.35 µM (active) | 1.32 µM (active) |  | 7.43 µM (active)
COc1cc2c(cc1OC)CN(CCc1ccc(NC(=O)c3cc(OC)c(OC)cc3NC(=O)c3cnc4ccccc4c3)cc1)CC2 | inactive | inactive | inactive | inactive | inactive | inactive | 13.2 µM (active) | inactive | inactive
CCOC(=O)C1=C(N)Oc2ccc(Br)cc2C1C(C#N)C(=O)OCC (stereo not drawn) | inactive | inactive | inactive | inactive | inactive | 20.9 µM (active) | 14.8 µM (active) |  | 20.9 µM (active)
O=c1[nH]cnc2c1ncn2[C@H]1CC[C@@H](CO)O1 | inactive | inactive | inactive | inactive | inactive | inactive |  | inactive | inactive
NC(=O)c1cccc(-c2cc(Nc3ccc(OC(F)(F)F)cc3)ncn2)c1 | inactive | inactive | inactive | inactive | inactive |  | 18.7 µM (active) | inactive | 
O=c1cc(CN2CCOCC2)occ1OCCCCCSc1ccnc2cc(C(F)(F)F)ccc12 | inactive | inactive | inactive | inactive |  |  | 6.62 µM (active) | inactive | 
COc1ccc(Cc2ccc(NC(N)=O)cc2)cc1-c1cccc(Cl)c1 | inactive | inactive | inactive | inactive | inactive | inactive |  | inactive | inactive
O=C(NCc1ccccc1)c1csc(Nc2ccncn2)n1 | inactive | inactive | inactive | inactive | inactive | 14.8 µM (active) | 14.8 µM (active) | inactive | 18.7 µM (active)
CC(C)C(=O)Nc1ncc(-c2cc(C(F)F)nn2-c2c(Cl)cccc2Cl)s1 | inactive | inactive | inactive | inactive | inactive |  | 26.4 µM (active) | inactive | 
